Assays:
Conditions in all cases: concentration: 1 μM,replicates: in singlicate; n = 1
[1] = tested on: T1, ASK2
T1 construct: gene MAP3K6

[2] = tested on: AURKA
[3] = tested on: AURKB
[4] = tested on: AURKC
[5] = tested on: AXL
[6] = tested on: T2, BIKE
T2 construct: gene BMP2K

[7] = tested on: BLK
[8] = tested on: BMPR1A
[9] = tested on: BMPR1B
[10] = tested on: BMPR2
[11] = tested on: BMX
[12] = tested on: BRAF
[13] = tested on: T3, BRK
T3 construct: gene PTK6

[14] = tested on: BRSK1
[15] = tested on: BRSK2
[16] = tested on: BTK
[17] = tested on: BUB1
[18] = tested on: CAMK1B
[19] = tested on: CAMK1D
[20] = tested on: CAMK1G
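Note: KINOMEscan kinase panel screen.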

Structure (SMILES)	%Inh [1]	%Inh [2]	%Inh [3]	%Inh [4]	%Inh [5]	%Inh [6]	%Inh [7]	%Inh [8]	%Inh [9]	%Inh [10]	%Inh [11]	%Inh [12]	%Inh [13]	%Inh [14]	%Inh [15]	%Inh [16]	%Inh [17]	%Inh [18]	%Inh [19]	%Inh [20]
Cl.Cl.NC[C@H](CC1CCCCC1)NC(=O)c1ccc(-c2ccnc3[nH]ccc23)s1 [GSK1581428]	26%	93.8%	96.8%	73%	96.3%	99.1%	0%	8%	23%	1%	2%	0%	5%	11%	17%	0%	44%	0%	36%	9%
CCn1c(-c2nonc2N)nc2cncc(CNC3CCNCC3)c21.Cl [SB-747651]	8%	6%	23%	0%	100%	0%	8%	0%	0%	17%	0%	10%	0%	4%	0%	14%	48%	30%	22%	0%
COc1cccc(CNC(=O)NC2CCN(c3ccnc(Nc4cc(OC)c(OC)c(OC)c4)n3)C2)c1 (centres unmarked) [GSK1379765]	0%	85%	91.4%	79%	30%	53%	9%	0%	0%	23%	23%	0%	34%	0%	0%	42%	81%	35%	17%	0%
COC(=O)c1cccc(NC(=O)NC2CCN(c3ccnc(Nc4cc(OC)c(OC)c(OC)c4)n3)C2)c1 (centres unmarked) [GSK1379767]	0%	72%	39%	73%	0%	60%	0%	11%	0%	26%	30%	0%	8%	0%	0%	37%	48%	38%	14%	0%
COc1cccc(C2=C(Nc3cccc(Cl)c3)C(=O)NC2=O)c1 [SB-341556]	22%	0%	15%	3%	12%	34%	72%	0%	0%	0%	24%	0%	19%	11%	2%	0%	23%	29%	36%	0%
CN(c1cccc(CNc2nc(Nc3ccc4c(c3)CC(=O)N4)ncc2C(F)(F)F)c1)S(C)(=O)=O	0%	93.8%	99.4%	88%	64%	95%	0%	0%	0%	39%	18%	0%	0%	0%	0%	0%	2%	9%	14%	15%
Cn1ccc2ncnc(Oc3ccc(NC(=O)Nc4ccnc(C(F)(F)F)c4)c(Cl)c3)c21	0%	18%	34%	0%	12%	0%	0%	0%	6%	0%	17%	45%	0%	0%	0%	0%	5%	0%	0%	31%
CC(=O)c1c(-c2ccncc2)[nH]c(-c2ccncc2)c1C [GW493036]	0%	0%	16%	5%	17%	23%	38%	0%	0%	24%	0%	19%	3%	0%	0%	7%	84%	0%	20%	0%
CS(=O)c1ccc(-c2coc3ccc(-c4n[nH]c(=O)o4)cc23)cc1 (centres unmarked)	23%	13%	26%	0%	3%	17%	4%	10%	32%	9%	0%	12%	0%	0%	2%	20%	14%	14%	0%	12%
O=C(Nc1cccc(C(F)(F)F)c1)c1cccc(Oc2ccc3nccn3n2)c1	21%	5%	9%	6%	31%	15%	6%	0%	12%	21%	8%	76%	4%	31%	100%	0%	12%	0%	3%	0%

From publication PMC5540273 (PLoS ONE, 2017)
